Measurements from PubChem BioAssay (EPA / NIEHS).
Results filed as inconclusive are left out. Some structures have more than one record in an assay (separate samples or runs), and their calls can disagree. Calls of active or inactive are those of the source. The calls were made as follows: active = hit-call score of the fitted dose curve at least 0.9, where 1 is the maximum; inconclusive = response in the unintended direction; inactive = score below 0.9.

Key:
[1] = TOX21_p53_BLA_p2_viability: Viability Assessment in the Tox21 HCT-116 p53 Agonism Beta-lactamase Assay, Phase 2 (AID 2283591);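 also: actives lower the ATP signal meaning cytotoxicity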
Summary of the method: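 HCT116 p53-bla cells, 4000/well, dosed after 5 h plating (217-fold dilution of DMSO stocks) and incubated 16 h at 37C. Viability taken as cellular ATP by CellTiter-Glo luminescence after 30 min RT; signal loss marks cytotoxicity.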

[2] = biological target: Cellular tumor antigen p53 (Homo sapiens) (UniProt P04637); experiment: TOX21_p53_BLA_p3_ratio: Tox21 HCT-116 p53 Agonism Beta-lactamase Assay, Ratio, Phase 3 (AID 2283596)
Chain of Cellular tumor antigen p53 (Homo sapiens) (P04637 whole entry, looked up): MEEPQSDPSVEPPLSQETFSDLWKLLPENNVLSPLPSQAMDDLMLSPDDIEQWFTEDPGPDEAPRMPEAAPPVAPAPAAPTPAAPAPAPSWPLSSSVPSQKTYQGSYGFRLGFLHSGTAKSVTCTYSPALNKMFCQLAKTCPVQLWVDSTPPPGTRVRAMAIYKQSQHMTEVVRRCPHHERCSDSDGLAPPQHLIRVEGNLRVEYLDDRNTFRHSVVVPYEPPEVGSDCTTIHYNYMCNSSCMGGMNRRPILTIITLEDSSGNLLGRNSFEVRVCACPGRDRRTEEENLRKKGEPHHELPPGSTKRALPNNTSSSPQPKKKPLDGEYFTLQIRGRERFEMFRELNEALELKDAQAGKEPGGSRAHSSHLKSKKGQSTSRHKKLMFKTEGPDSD
Summary of the method: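 Cells were seeded at 4000/well, rested 5 h at 37C, then dosed with DMSO compound solutions (217-fold dilution) for 16 h. CCF4-AM substrate was loaded for 2 h at room temperature, and the 460/530 nm emission ratio was fitted for gain of signal versus DMSO.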

[3] = TOX21_p53_BLA_p4_viability: Viability Assessment in the Tox21 HCT-116 p53 Agonism Beta-lactamase Assay, Phase 4 (AID 2283597);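 also: hits lower the luminescence signal meaning cytotoxicity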
Summary of the method: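 4000 HCT116 cells per well; 5 h attachment; compounds from DMSO, 217-fold dilution; 16 h at 37C. Then CCF4-AM, 2 h RT, followed by CellTiter-Glo, 30 min RT, luminescence. Decrease = cytotoxicity.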

[4] = biological target: Cellular tumor antigen p53 (Homo sapiens) (UniProt P04637); experiment: TOX21_p53_BLA_p5_ratio: Tox21 HCT-116 p53 Agonism Beta-lactamase Assay, Ratio, Phase 5 (AID 2283599)
Summary of the method: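 HCT-116 p53-bla cells (4000/well) plated 5 h, dosed with compound (217-fold DMSO dilution) for 16 h at 37 C; CCF4-AM substrate 2 h at room temperature. Activity is the 460/530 nm emission ratio (405 nm excitation), fitted in gain-of-signal direction versus DMSO.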

[5] = TOX21_p53_BLA_p5_viability: Viability Assessment in the Tox21 HCT-116 p53 Agonism Beta-lactamase Assay, Phase 5 (AID 2283600)
Summary of the method: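 Decreased CellTiter-Glo luminescence denotes lost viability. Exposure: 16 h at 37C, 5% CO2, with compounds from DMSO stocks diluted 217-fold in wells of 4000 cells.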

[6] = biological target: Cellular tumor antigen p53 (Homo sapiens) (UniProt P04637); experiment: TOX21_p53_BLA_p4_ratio: Tox21 HCT-116 p53 Agonism Beta-lactamase Assay, Ratio, Phase 4 (AID 2283601)
Summary of the method: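 HCT-116 p53 beta-lactamase reporter cells (4000/well) preincubated 5 h, then compound (217-fold dilution of DMSO stock) for 16 h at 37C. CCF4-AM substrate added 2 h at room temperature; 460/530 nm emission ratio fitted upward versus DMSO.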

[7] = TOX21_p53_BLA_p3_viability: Viability Assessment in the Tox21 HCT-116 p53 Agonism Beta-lactamase Assay, Phase 3 (AID 2283593);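 also: cells exposed to compound for 16 h before reading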
Summary of the method: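 HCT116 cells, 4000/well, dosed 5 h after plating by pin transfer (217-fold dilution from DMSO stock) and incubated 16 h at 37C, 5% CO2. Viability read as ATP luminescence with CellTiter-Glo after 30 min at room temperature.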

[8] = biological target: Thyroid hormone receptor alpha (Rattus norvegicus) + Thyroid hormone receptor beta (Rattus norvegicus) (UniProt P18113+P63059); experiment: TOX21_TR_LUC_GH3_Antagonist_Followup: Tox21 GH3 Thyroid Hormone Receptor Antagonism Luciferase Follow-Up Assay (AID 2283942)
Summary of the method: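 Luminescence read-out (ONE-Glo, 30 min at room temperature) in GH3 reporter cells challenged with 1.0 nM T3 final. Compounds ran at 92 uM to 5nM over 15 concentrations for 24 h; DMSO served as negative control and baseline.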

THRA (gene 7067) = THRA (gene 7067) (UniProt P10827); experiment: TOX21_TRA_COA_Antagonist_Followup_ratio: Tox21 Thyroid Hormone Receptor alpha Antagonism through Coactivator Recruitment Follow-Up Assay, Ratio (AID 2283953)
Chain of THRA (gene 7067) (P10827 whole entry, looked up, the tested form may be a part): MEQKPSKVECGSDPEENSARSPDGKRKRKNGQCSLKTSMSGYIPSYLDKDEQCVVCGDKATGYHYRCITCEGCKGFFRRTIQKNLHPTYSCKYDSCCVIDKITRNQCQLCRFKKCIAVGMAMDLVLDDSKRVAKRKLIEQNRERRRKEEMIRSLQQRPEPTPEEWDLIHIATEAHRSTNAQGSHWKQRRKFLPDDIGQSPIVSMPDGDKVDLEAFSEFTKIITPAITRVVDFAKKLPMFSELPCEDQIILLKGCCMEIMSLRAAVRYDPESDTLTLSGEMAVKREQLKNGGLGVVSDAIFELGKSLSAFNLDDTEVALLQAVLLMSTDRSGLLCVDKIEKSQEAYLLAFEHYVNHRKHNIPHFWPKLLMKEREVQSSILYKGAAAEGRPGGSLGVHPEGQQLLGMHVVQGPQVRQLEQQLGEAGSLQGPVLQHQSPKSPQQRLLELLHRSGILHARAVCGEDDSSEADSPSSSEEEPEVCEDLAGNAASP
Summary of the method: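 GST-TRα LBD 2.5 nM, BSA 0.10%, + cpd; then FITC-SRC-2 peptide 200 nM + Tb-anti-GST Ab 2 nM. TR-FRET ratio 520/495 nm. Norm: DMSO = 0%, T3 = 100%.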

THRB (gene 7068) [9] = biological target: THRB (gene 7068) (UniProt P10828); experiment: TOX21_TRB_BLA_Antagonist_Followup_ratio: Tox21 Thyroid Hormone Receptor beta Antagonism Beta-lactamase (BLA) Follow-Up Assay, Ratio (AID 2283958)
Chain of THRB (gene 7068) (P10828 whole entry, looked up, the tested form may be a part): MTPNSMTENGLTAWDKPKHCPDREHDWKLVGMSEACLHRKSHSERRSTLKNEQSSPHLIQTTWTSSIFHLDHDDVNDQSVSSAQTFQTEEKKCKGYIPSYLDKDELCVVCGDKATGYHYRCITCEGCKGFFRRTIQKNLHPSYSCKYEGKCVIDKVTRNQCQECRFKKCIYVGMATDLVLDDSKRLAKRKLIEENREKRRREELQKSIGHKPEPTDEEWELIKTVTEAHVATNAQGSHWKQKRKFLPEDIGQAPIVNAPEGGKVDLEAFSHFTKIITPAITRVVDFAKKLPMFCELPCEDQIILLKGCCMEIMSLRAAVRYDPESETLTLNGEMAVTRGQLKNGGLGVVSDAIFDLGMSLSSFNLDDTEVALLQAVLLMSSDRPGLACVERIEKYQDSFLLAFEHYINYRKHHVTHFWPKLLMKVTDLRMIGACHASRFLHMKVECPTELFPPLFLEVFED
Summary of the method: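 Cells were plated and allowed to attach for 5 h, then dosed with compounds in DMSO at 11 concentrations for 18 h at 37C. Beta-lactamase reporter activity was measured via CCF4-AM FRET as the 460:530 nm ratio.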

[10] = TOX21_TRB_BLA_Antagonist_Followup_viability: Viability Assessment in the Tox21 Thyroid Hormone Receptor beta Antagonism Beta-lactamase (BLA) Follow-Up Assay (AID 2283961)
Summary of the method: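 HEK293T cells with GAL4-human TRβ LBD and UAS-bla reporter, 3,000 cells/well in 2% charcoal-stripped FBS medium; 11-point concentrations in triplicate, 18 h at 37C. Viability from ATP by CellTiter-Glo luminescence, 30 min RT, same plates.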

THRB (gene 7068) [11] = biological target: THRB (gene 7068) (UniProt P10828); experiment: TOX21_TRB_COA_Antagonist_Followup_ratio: Tox21 Thyroid Hormone Receptor beta Antagonism through Coactivator Recruitment Follow-Up Assay, Ratio (AID 2283967)
Summary of the method: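 GST-TRb LBD 5.0 nM + 0.10% BSA, compound added; fluorescein-SRC-2 peptide 200 nM, Tb-anti-GST Ab 2 nM. TR-FRET, ex 340 / em 520:495 ratio. Norm: DMSO 0%, T3 100%.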

[12] = biological target: Retinoic acid receptor RXR-alpha (Homo sapiens) (UniProt P19793); experiment: TOX21_TR_RXR_BLA_Antagonist_Followup_ratio: Tox21 Thyroid Hormone Receptor beta Retinoid X Receptor alpha (RXRa) Antagonism Beta-lactamase (BLA) Follow-Up Assay, Ratio (AID 2283972)
Chain of Retinoic acid receptor RXR-alpha (Homo sapiens) (P19793 whole entry, looked up): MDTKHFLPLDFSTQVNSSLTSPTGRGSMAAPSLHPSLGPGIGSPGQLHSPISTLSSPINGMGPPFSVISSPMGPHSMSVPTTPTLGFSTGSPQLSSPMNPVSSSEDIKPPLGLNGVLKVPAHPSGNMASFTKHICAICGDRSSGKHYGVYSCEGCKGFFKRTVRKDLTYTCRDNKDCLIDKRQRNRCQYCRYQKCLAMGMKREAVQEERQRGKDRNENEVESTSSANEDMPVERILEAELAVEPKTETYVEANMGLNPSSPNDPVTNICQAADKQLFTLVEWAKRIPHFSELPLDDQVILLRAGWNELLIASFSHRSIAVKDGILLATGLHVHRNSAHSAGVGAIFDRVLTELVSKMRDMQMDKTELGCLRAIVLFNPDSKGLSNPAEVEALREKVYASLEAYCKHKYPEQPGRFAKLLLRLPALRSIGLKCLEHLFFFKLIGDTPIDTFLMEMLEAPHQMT
Summary of the method: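 RXRa-UAS-bla HEK293T cells, 2,500/well in phenol red-free DMEM with 2% charcoal-stripped FBS, 5 h attachment, then compounds (11 concentrations, triplicate) for 16 h at 37C; FRET-B/GCCF4-AM substrate 2 h RT; 460:530 nm ratio, loss of signal vs DMSO.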

Measured: AC50

BrCCCCCBr
inactive: [1] | [2] | [3] | [4] | [5] | [6]

O=C(O)C(=O)Cc1ccccc1
inactive: [1] | [7] | [4] | [6]

Nc1nc(/C(=C/CC(=O)O)C(=O)N[C@@H]2C(=O)N3C(C(=O)O)=CCS[C@H]23)cs1
inactive: [1] | [2] | [3] | [4]

O=C(O)CN(CC(=O)O)CC1=CC2C(=CC1=O)Oc1cc(O)c(CN(CC(=O)O)CC(=O)O)cc1C21OC(=O)c2ccccc21 (stereo not given)
inactive: [1] | [7] | [5]

CCOC(=O)[C@H](CCc1ccccc1)N[C@@H](C)C(=O)N1C(=O)N(C)C[C@H]1C(=O)O
inactive: [1] | [2] | [3] | [4] | [5]

ClC/C=C/CCl
inactive: [1] | [2] | [3] | [4] | [5]

Cc1ccc2c(c1)c1c3n2CCNC3CCC1 (stereo not given)
inactive: [1] | [2] | [3] | [4]

Cc1nccn1CC1CCc2c(c3ccccc3n2C)C1=O (stereo not given)
inactive: [1] | [7] | [5] | [6]

O=Cc1ccc(Cl)c(Cl)c1
inactive: [1] | [2] | [3]

CC(=O)Oc1cc2c(s1)CCN(C(C(=O)C1CC1)c1ccccc1F)C2 (stereo not given)
inactive: [1] | [7] | [5]

C[C@@]12CCC[C@H]1[C@@H]1CC[C@H]3C[C@@H](O)CC[C@]3(C)[C@H]1CC2
inactive: [1] | [2]

C=CC(=O)OCCCl
inactive: [1] | [7] | [5]

CC(C)(C)C(=O)CC(=O)C(C)(C)C
inactive: [1] | [2] | [3] | [4]

O.O=C([O-])CC([S-])C(=O)[O-].[Au+].[Na+].[Na+] (stereo not given)
inactive: [1] | [2] | [3] | [4]

CC[C@@]1(O)C[C@@H]2CN(CCc3c([nH]c4ccccc34)[C@@](C(=O)OC)(c3cc4c(cc3OC)N(C)[C@H]3[C@@](O)(C(=O)OC)[C@H](OC(C)=O)[C@]5(CC)C=CCN6CC[C@]43[C@@H]65)C2)C1
inactive: [1] | [2] | [3] | [4] | [5] | THRA (gene 7067) | [10] | THRB (gene 7068) [11] | [12]
active: [4] 0.0173 µM | [8] 17.5 µM | THRB (gene 7068) [9] 0.0734 µM

SCCCCCCCCS
inactive: [1] | [2] | [3] | [4]

C1COC1
inactive: [1] | [2] | [3] | [4] | [5]
